Assay results: PubChem BioAssay (EPA / NIEHS)
Active and inactive are the calls of the source. The calls were made as follows: active = hit-call score of the fitted dose curve at least 0.9, where 1 is the maximum; inactive = score below 0.9.

Each compound was assayed on TIMP1, TIMP1 (gene 7076) (assay: LTEA_HepaRG_TIMP1: Life Technologies and Expression Analysis (LTEA) Assay for TIMP1 using HepaRG (AID 2283534;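 as to outcome: TaqMan qRT-PCR signal normalized to ACTB GAPDH and POLR2A housekeeping genes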)). Details: mRNA level, 48 h; actives raise or lower the signal.
Protocol: LTEA_HepaRG is a cell based, multiplexed-readout assay that uses HepaRG, a human liver cell line, with measurements taken at 48 hours after chemical dosing on a 96-well plate.LTEA_HepaRG_TIMP1 is one of 102 assay component(s) measured in the LTEA HepaRG cell culture assay. It is a marker of Cell proliferation, survival, death.Data from the assay component LTEA_HepaRG_TIMP1 was analyzed into 1 endpoint. This assay endpoint, LTEA_HepaRG_TIMP1, was analyzed with bidirectional fitting relative to DMSO as the negative control and baseline of activity. Using a type of inducible reporter, measures of mRNA induction for gain or loss-of-signal activity can be used to understand regulation of transcription factor activity. To generalize the intended target to other relatable targets, this assay endpoint is annotated to the protease inhibitor intended target family, where the subfamily is metalloproteinase inhibitor.
A total of 1060 chemcials from the ToxCast library were tested in eight-point concentration-response experiments. Cell culture and cytotoxicity assays were conducted at Thermo Fisher Scientific's Custom Services facility (Madison, WI). A single lot of human HepaRG cells (Thermo Fisher Scientific, Frederick, MD) was used for the cell culture experiments. 96-well format collagen type I coated plates of human HepaRG cells were prepared using established methods. Briefly, cryopreserved HepaRG cells were thawed, plated at a density of approximately 100,000 cells/well in HepaRG Thaw, Plate, and General Purpose media (HPRG770, Thermo Fisher Scientific), and incubated for 48 hours. 0.5% DMSO was selected as vehicle control to balance the requisite need of DMSO in HepaRG cultures to maintain differentiation (for example, baseline metabolism, proportions of hepatocytes vs. cholangiocytes), while enabling further hepatic receptor pathway activation (for example, PXR and CAR) in response to chemical exposure. 48 hours after plating, the culture medium was replaced with HepaRG Serum-Free Incudtion Media. Cells were exposed to each test chemical in duplicate and maintained in CO2 incubators for another 48 hours. Chemical plates were thawed to room temperature and 200x concentrations of treatment groups were prepared. 8-point conentration-reponse curves were made with the highest exposure at 100 uM, followed by half-log dilutions, all in 0.5% DMSO. Each test plate contained variouse controls, induction positive controls (1mM phenobarbital), cytotoxicity positive controls ([…] aflatoxin B1), vehicle controls (0.5% DMSO), and total lysis controls (0.5% DMSO). Cell morphology images were taken using an Essen IncuCyte FLR automated microscope, with six 96-well plates imaged in about 24 minutes. Images were captured and exported and JPEG files. Spent culture media was transfered to black-well plates for the LDH assay, and remaining media was sorted at -80 C for later use. Cells were treated with RLT buffer and frozen until shipped for gene expression analysis. Total RNA was isolated from the cell suspension in 75 uL of Buffer RLT (Qiagen, Germantown, MD 20874) by Quintiles/Expression Analysis (Durham, NC) using a custom isolation procedure. Total RNA from each plate well was transferred to a preamplification plate. Fluidigm's 96.96 Dynamic ArrayTM (Fluidigm, Amsterdam, the Netherlands) technology was used for gene expression analyses by quantitative reverse transcription polymerase chain reaction (qRT-PCR, performed by Quintiles/Expression Analysis, Durham, NC)89. Standard TaqManTM Assays (Applied Biosystems/ThermoFisher Scientific, Foster City, CA) were used to assess the expression of 93 genes selected based on their selectivity and sensitivity to important hepatic receptors known to be modulated by environmental chemicals; importance in human hepatocyte functionality; and hepatotoxicity. […]

Q: How did the outcome turn out when `c1ccc2ccccc2c1` was run?
A: inactive

Q: For `O=C(O)c1ccccc1-n1cc(C(=O)O)c(=O)c2cc(Nc3c(F)cc(F)cc3Cl)c(Cl)cc21`, which outcome is on record?
A: inactive

Q: `CN(C)C(=O)C1(N2CCCCC2)CCN(CC[C@@]2(c3ccc(Cl)c(Cl)c3)CN(C(=O)c3ccccc3)CCO2)CC1` was tested. Which AC50 did it give?
A: 17.4 µM (active)

Q: How did the outcome turn out when `CC1(C)NC(=O)N(c2ccc([N+](=O)[O-])c(C(F)(F)F)c2)C1=O` was run?
A: inactive

Q: With `Cc1cc(F)ccc1-c1cc(N2CC[C@@H](O)[C@H]2CO)ncc1N(C)C(=O)C(C)(C)c1cc(C(F)(F)F)cc(C(F)(F)F)c1` as the compound, how does the outcome read?
A: inactive

Q: How did the outcome turn out when `O=C(OCCCCCCOC(=O)c1ccccc1)c1ccccc1` was run?
A: inactive

Q: Which outcome does the source give for `O=CCCCC=O` here?
A: inactive

Q: Which outcome does the source give for `CCN(Cc1cccnc1)C(=O)c1cccc(Cl)c1[C@]1(C)C(=O)N(Cc2ccc(OC)cc2OC)c2ccc(Cl)cc21` here?
A: inactive

Q: How did the outcome turn out when `CCCCCCCCOC(=O)c1cc(O)c(O)c(O)c1` was run?
A: inactive

Q: With `CCN(Cc1cccc(S(=O)(=O)O)c1)c1ccc(C(=C2C=CC(=[N+](CC)Cc3cccc(S(=O)(=O)O)c3)C=C2)c2ccccc2S(=O)(=O)[O-])cc1` as the compound, how does the outcome read?
A: inactive

Q: `CCO[Si](CCCNC(N)=O)(OCC)OCC` was tested. Which outcome did it give?
A: inactive

Q: `Cc1cn([C@H]2C[C@H](N=[N+]=[N-])[C@@H](CO)O2)c(=O)[nH]c1=O` was tested. Which outcome did it give?
A: inactive

Q: How did the outcome turn out when `CCOC(=O)O[C@H](C)OC(=O)c1ccc2c(c1)cc(C(=O)NC1CCN(C(C)C)CC1)n2Cc1cc(-c2ccc(Cl)s2)on1` was run?
A: inactive

Q: `OCCO` was tested. Which outcome did it give?
A: inactive

Q: `Cc1ccc(C(C)C)cc1` was tested. Which outcome did it give?
A: inactive

Q: How did the outcome turn out when `CCCCCCCCCCCO` was run?
A: inactive

Q: How did the outcome turn out when `OC12N=C(c3ccccc3)SC1Cc1cc(Cl)ccc12` (stereo not given) was run?
A: inactive

Q: For `COc1cccc([C@H](O)C2CCN(CCc3ccc(F)cc3)CC2)c1OC`, which outcome is on record?
A: inactive

Q: Which outcome does the source give for `c1ccc2n[nH]nc2c1` here?
A: inactive

Q: For `CN1C(=O)CC[C@H]1c1cccnc1`, which outcome is on record?
A: inactive

Q: For `NC(=O)c1nc(-c2cccc(-c3cc(F)ccc3OCC(F)(F)C(F)(F)F)c2)n[nH]1`, which AC50 is on record?
A: 83.2 µM (active)

Q: How did the outcome turn out when `Clc1cc(Cl)c2c(c1)N=C1CCCCCN1C2` was run?
A: inactive

Q: For `Oc1ccccc1`, which outcome is on record?
A: inactive

Q: Which outcome does the source give for `CCCC(=O)OCCC(C)C` here?
A: inactive

Q: For `COc1cc(C(=O)NC2CCN(C)CC2)ccc1Nc1ncc2c(n1)N(C1CCCC1)CC(F)(F)C(=O)N2C`, which AC50 is on record?
A: 11.9 µM (active)

Q: Which AC50 does the source give for `CCCCCCCCCCCC[N+](C)(C)C` here?
A: 83.4 µM (active)

Q: How did the outcome turn out when `CC(C)(c1cc(Br)c(O)c(Br)c1)c1cc(Br)c(O)c(Br)c1` was run?
A: inactive

Q: With `C[C@]12CC[C@@H]3c4ccc(O)cc4CC[C@H]3[C@@H]1CCC2=O` as the compound, how does the outcome read?
A: inactive

Q: With `O=c1ccc2ccccc2o1` as the compound, how does the outcome read?
A: inactive

Q: How did the outcome turn out when `CCCCCCCCN(C)CCCCCCCC` was run?
A: inactive

Q: With `CC[C@@H]1C[C@H](N(Cc2cc(C(F)(F)F)cc(C(F)(F)F)c2)C(C)=O)c2cc(C(F)(F)F)ccc2N1C(=O)OC(C)C` as the compound, how does the outcome read?
A: inactive

Q: `CC(O)CC(C)(C)O` (stereo not given) was tested. Which outcome did it give?
A: inactive

Q: How did the outcome turn out when `Cc1ncc(CO)c(CO)c1O` was run?
A: inactive

Q: `O=c1c(-c2ccc(O)cc2)coc2cc(O)cc(O)c12` was tested. Which outcome did it give?
A: inactive

Q: How did the outcome turn out when `O=C1c2ccccc2C(=O)N1CCc1noc(-c2ccc(CN3CCCCCC3)s2)n1` was run?
A: inactive

Q: With `COCC(C)OCC(C)OCC(C)O` (stereo not given) as the compound, how does the outcome read?
A: inactive

Q: Which outcome does the source give for `O=C1O[C@H]([C@@H](O)CO)C(O)=C1O` here?
A: inactive

Q: For `O=C(Nc1ccc(Cl)cc1)Nc1ccc(Cl)c(Cl)c1`, which AC50 is on record?
A: 16 µM (active)

Q: Which outcome does the source give for `O=C(O)Cn1c(=O)n(Cc2ccc(Br)cc2F)c(=O)c2ccc(Cl)cc21` here?
A: inactive

Q: How did the outcome turn out when `Cc1oc2c(NC(=O)c3c(Cl)cccc3Cl)cccc2c1C(C)(C)O` was run?
A: inactive
